The nature of experiment [1]: compound effects on lung adenocarcinoma cell viability – A549, calcein-AM fluorescence, 48 h, basal, profiling panel (AID 1162). Further: test concentration not given here. To be noted: higher = more signal.
Experiment [2] can be described thus: compound effects on differentiated 3T3-L1 adipocyte viability – cell-based, 3T3-L1 adipocytes, calcein-AM fluorescence, 48 h, basal, profiling panel (AID 1163). Further: test concentration not given here. The note with it: 3T3-L1 adipocytes viability, higher = more signal.
Experiment [3] is described as follows: compound effects on hepatocellular carcinoma cell viability – HepG2, calcein-AM fluorescence, 48 h, basal, profiling panel (AID 1164). Further: test concentration not given here. The note with it: higher = more signal.
Experiment [4] is described as follows: compound effects on multiple myeloma cell viability – MM1S, calcein-AM fluorescence, 48 h, basal, profiling panel (AID 1165).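 Further: viability of MM1S multiple myeloma cells under basal unstimulated conditions; test concentration not given here.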 To be noted: higher = more signal.
A short description of experiment [5]: calcein-AM signal in unstimulated myeloma cells – cell-based, calcein-AM fluorescence, 48 h, PK04 Diversity Set, profiling panel (AID 1166).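 Further: cells grown under basal conditions without added stimulus; test concentration not given here.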 To be noted: RPMI8226 myeloma viability, higher = more signal.
Experiment [6] can be described thus: JC-1 mitochondrial signal, unstimulated HepG2 cells – cell-based, JC-1 fluorescence, 24 h, 100 nL compound, profiling panel (AID 1167). Further: test concentration not given here. The note with it: HepG2 mitochondrial potential, higher = more signal.
The nature of experiment [7]: JC-1 mitochondrial signal, unstimulated adipocytes – cell-based, JC-1 fluorescence, 3T3-L1 adipocytes, 24 h, 100 nL compound, profiling panel (AID 1168). Further: test concentration not given here. The note with it: JC-1 mitochondrial fluorescence, higher = more signal, called active from +8 up or from −8 down.
Experiment [8] in a line: JC-1 mitochondrial signal, unstimulated myeloma cells – cell-based, JC-1 fluorescence, RPMI8226, 24 h, 100 nL compound, profiling panel (AID 1169). Further: test concentration not given here. To be noted: JC-1 mitochondrial potential fluorescence, higher = more signal.
Experiment [9] can be described thus: JC-1 mitochondrial signal, unstimulated MM1S myeloma – cell-based, JC-1 fluorescence, 24 h, 100 nL compound, profiling panel (AID 1170). Further: test concentration not given here. The note with it: MM1S mitochondrial potential, higher = more signal.
Experiment [10] can be described thus: resazurin metabolic signal in A549 cells – cell-based, resazurin fluorescence, 24 h, PK04 Diversity Set, profiling panel (AID 1171). Further: test concentration not given here. To be noted: A549 viability, higher = more signal, called active from +8 up or from −8 down. (In general: Resazurin is reduced to fluorescent resorufin, in cell work by metabolically active cells.)
Experiment [11] is described as follows: resazurin metabolic signal in HepG2 cells – cell-based, resazurin fluorescence, 24 h, PK04 Diversity Set, profiling panel (AID 1172). Further: test concentration not given here. The note with it: HepG2 viability, higher = more signal.
A short description of experiment [12]: budding yeast growth changes without added modifier – OD600, strain BY4716, 24 h, basal condition, primary screen (AID 1173). To be noted: S. cerevisiae BY4716 growth, OD600, 24 h; higher = more signal, called active from +8 up or from −8 down.
The nature of experiment [13]: viability profiling in MM1S myeloma cells – cell-based, resazurin fluorescence, basal, 24 h, PK04 Diversity Set, profiling panel (AID 1174). Further: test concentration not given here. The note with it: higher = more signal, called active from +8 up or from −8 down.
The target in experiment [14] is Dihydroorotate dehydrogenase (quinone), mitochondrial (Plasmodium falciparum (isolate 3D7)) (UniProt Q08210). The experiment can be described thus: inhibition of P. falciparum DHODH – biochemical, C-terminal His tag, absorbance 600 nm, primary screen (AID 1175).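 Further: recombinant parasite enzyme with a five histidine tag at its C terminus; test concentration not given here.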 To be noted: PfDHODH enzyme, DCIP absorbance 600 nm; higher = more signal, called active from +8 up or from −8 down.

Experiment [15] is described as follows: inhibition of PAO1 biofilm formation – strain PAO1, LB-PBS medium, absorbance 600 nm, primary screen (AID 1176). Further: test concentration not given here. The note with it: P. aeruginosa PAO1 growth/biofilm, A600, 12 h; higher = more signal.
Experiment [16] in a line: growth modulation of vineyard yeast isolate – strain RM11-1a, OD600, basal, 24 h, primary screen (AID 1177).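 Further: cultures grown under basal conditions with no added stressor; test concentration not given here.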 The note with it: S. cerevisiae RM11-1a growth, OD600, 24 h; higher = more signal, called active from +8 up or from −8 down.
The nature of experiment [17]: growth of efflux-deficient E. coli DRC39 – strain DRC39, OD650, 24 h, E. coli filamentation inducers, primary screen (AID 1178).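 Further: growth measured as culture turbidity by optical density at 650 nm; test concentration not given here.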 The note with it: E. coli DRC39 acrAB, higher = more signal, called active from +8 up or from −8 down.
Experiment [18] in a line: growth of efflux-deficient E. coli DRC39 – strain DRC39, OD650, 48 h, E. coli filamentation inducers, primary screen (AID 1179).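 Further: screen aims at cell division blockers that make cells filament.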 To be noted: E. coli DRC39 delta-acrAB growth, higher = more signal, called active from +8 up or from −8 down.
Experiment [19] can be described thus: viability profiling in RPMI8226 myeloma cells – cell-based, resazurin fluorescence, basal, 24 h, PK04 Diversity Set, profiling panel (AID 1180).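 Further: RPMI8826 multiple myeloma cell line at 5000 cells per well; test concentration not given here.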 The note with it: higher = more signal.
Experiment [20] deals with E3 ubiquitin-protein ligase XIAP (Homo sapiens) (UniProt P98170). The experiment can be described thus: small molecules binding XIAP protein – biophysical, small-molecule microarray, fluorescence 635 nm, primary screen (AID 1181).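 Further: score merges 667 nm emission and signal to noise over triplicate slides.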 To be noted: higher = more signal.

The source made the active and inactive calls. Unless noted, how the calls were made is not given here.

Sequence of Dihydroorotate dehydrogenase (quinone), mitochondrial (Plasmodium falciparum (isolate 3D7)) (Q08210 whole entry, looked up): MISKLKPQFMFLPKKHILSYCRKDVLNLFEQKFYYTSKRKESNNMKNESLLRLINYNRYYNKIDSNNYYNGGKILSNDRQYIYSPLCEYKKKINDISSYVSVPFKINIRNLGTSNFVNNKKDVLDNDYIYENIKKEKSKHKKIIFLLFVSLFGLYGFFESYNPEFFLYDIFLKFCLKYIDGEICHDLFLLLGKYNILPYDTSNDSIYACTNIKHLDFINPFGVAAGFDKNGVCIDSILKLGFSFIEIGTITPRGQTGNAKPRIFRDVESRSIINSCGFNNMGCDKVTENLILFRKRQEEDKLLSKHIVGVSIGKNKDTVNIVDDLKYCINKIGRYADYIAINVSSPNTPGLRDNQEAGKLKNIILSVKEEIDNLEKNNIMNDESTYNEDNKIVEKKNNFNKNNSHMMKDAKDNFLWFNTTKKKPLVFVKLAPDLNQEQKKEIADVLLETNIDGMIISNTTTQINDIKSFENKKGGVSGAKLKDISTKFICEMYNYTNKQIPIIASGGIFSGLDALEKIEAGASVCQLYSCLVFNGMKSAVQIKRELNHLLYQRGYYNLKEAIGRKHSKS
Sequence of E3 ubiquitin-protein ligase XIAP (Homo sapiens) (P98170 whole entry, looked up): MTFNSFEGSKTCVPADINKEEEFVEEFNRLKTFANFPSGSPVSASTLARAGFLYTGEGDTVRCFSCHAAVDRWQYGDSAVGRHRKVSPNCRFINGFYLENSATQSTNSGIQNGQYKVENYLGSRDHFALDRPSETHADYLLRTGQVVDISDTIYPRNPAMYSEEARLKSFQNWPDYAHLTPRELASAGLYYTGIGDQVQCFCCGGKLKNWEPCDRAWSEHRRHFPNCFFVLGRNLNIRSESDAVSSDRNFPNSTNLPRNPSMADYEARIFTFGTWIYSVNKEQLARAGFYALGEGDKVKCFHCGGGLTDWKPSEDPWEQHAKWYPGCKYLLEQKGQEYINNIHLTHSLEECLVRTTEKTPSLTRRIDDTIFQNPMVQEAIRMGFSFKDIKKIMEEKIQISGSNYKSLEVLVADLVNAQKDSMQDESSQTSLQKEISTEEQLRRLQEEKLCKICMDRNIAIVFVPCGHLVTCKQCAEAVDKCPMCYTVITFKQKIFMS

Turning to `C=CCNC(=O)[C@@H]1[C@H]2C(=O)O[C@H](c3ccccc3)[C@H](c3ccccc3)N2[C@H](c2ccc(O)cc2)[C@@]12C(=O)N(C(=O)OCCOC)c1ccccc12`, the z-score is 0.231 in [1]; 2.01 in experiment [2]; 0.0902 in [3]; -0.549 in experiment [4]; -1.52 in experiment [5]; -0.338 in experiment [6]. Further, the z-score is 0.951 (inactive) in [7]; 0.104 in experiment [8]; -0.0916 in [9]; 0.425 (inactive) in [10]; 0.09 in [11]; 0.57 (inactive) in experiment [12]. In addition, the z-score in experiment [13] is 0.177 (inactive); in experiment [15] it was 0.817 (inactive); in experiment [16], 1.01 (inactive); in experiment [17], -0.233 (inactive); in [18] it was -0.33 (inactive); in experiment [19], 0.209. Besides, the composite z-score in [14] is -0.186 (inactive); in [20], -0.17.
Take `NCCCCCCNC(=O)[C@H]1C[C@H]2C(=O)NCC(=O)N2[C@H]1c1cccc(OCCO)c1`: the z-score was 2.15 in [1]; -0.143 in [2]; 0.674 in experiment [3]; -0.0318 in experiment [4]; 0.554 in [5]; 2.48 in experiment [6]. Also, the z-score in experiment [7] was -0.194 (inactive); in [8], -0.417; in experiment [9], 0.535; in [10], 1.34 (inactive); in [11], 0.583; in [12] it was -1.42 (inactive). Further, the z-score was 0.724 (inactive) in experiment [13]; -0.475 (inactive) in [15]; -0.689 (inactive) in [16]; 1.42 (inactive) in [17]; 1.61 (inactive) in experiment [18]; 1.08 in [19]. The composite z-score in experiment [14] was -0.42 (inactive); in [20], 0.0785.
`C=C[C@H](COC(C)=O)N(Cc1ccc(OC(C)=O)c(OC)c1)S(=O)(=O)c1ccc(Br)cc1`: the z-score in experiment [1] is 1.18; in experiment [2], 0.139; in experiment [3] it was 0.285; in [4], 0.594; in experiment [5], 0.394; in experiment [6] it was 0.43. The z-score in experiment [7] was 1.19 (inactive); in [8], 0.825; in experiment [9], -0.886; in [10] it was 0.353 (inactive); in [11], 0.203; in experiment [12], -0.533 (inactive). Also, the z-score in [13] was 0.427 (inactive); in experiment [15], -0.152 (inactive); in experiment [16], 0.318 (inactive); in experiment [17], 1.65 (inactive); in [18], 2.5 (inactive); in experiment [19] it was 0.798. The composite z-score was -1.24 (inactive) in [14] and -0.162 in experiment [20].
Consider `CC(=O)NCCCC[C@@H]1NC(=O)[C@@H]2C[C@H](C(=O)NCCCCCCNC(=O)CS)[C@H](c3ccc(O)cc3)N2C1=O`, for which the z-score in experiment [1] was -0.503; in experiment [2], -0.683; in [3], 0.366; in experiment [4] it was 0.0337; in experiment [5] it was -0.66; in experiment [6], -0.638. The z-score is -0.744 (inactive) in [7]; -0.0931 in [8]; -0.795 in [9]; -0.363 (inactive) in experiment [10]; 0.107 in [11]; -0.688 (inactive) in [12]. Further, the z-score in [13] is -0.568 (inactive); in experiment [15], -0.434 (inactive); in [16], 0.208 (inactive); in experiment [17], -0.356 (inactive); in experiment [18] it was -0.214 (inactive); in experiment [19] it was -0.763. The composite z-score in experiment [14] is -0.344 (inactive); in experiment [20] it was -0.0773.
As for `O=C1[C@]2(CO)C=C(Br)[C@@H](C[C@@H]2c2ccccc2)[C@@]12CO2`, the z-score in experiment [1] was -0.425; in [2], 0.364; in experiment [3], -0.421; in [4], -2.22; in [5], -2.68; in experiment [6], -1.66. Also, the z-score in [7] is -0.435 (inactive); in [8], 0.278; in experiment [9], -1.14; in experiment [10], 0.359 (inactive); in experiment [11], 1.09; in [12], -4.57 (inactive). The z-score in experiment [13] was -0.0768 (inactive); in experiment [15], -0.884 (inactive); in experiment [16], 0.184 (inactive); in [17], 0.613 (inactive); in [18], 0.585 (inactive); in [19], -0.333. In addition, the composite z-score in experiment [14] is -0.172 (inactive); in experiment [20], -0.102.

The values above are taken from PubChem BioAssay.
